Screening results from PubChem BioAssay.
Only some compounds are listed: those with a hit (about 7.3% of all), similar ones and a draw of the others.
Rab9 prom act: activators of Rab9 promoter | Huh7 Rab9 promoter-luciferase reporter, luminescence, 24 h | Potency, µM (titrated, usually from 9.22 µM), inactives show top-dose activation, negative = inhibition, most hits filed as activators | actives 2.8% (n = 320,000); also: % of control where 0% means no effect; nearly all actives have a fitted effect of over 60% in size
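Rab9 promoter-driven luciferase in stably transfected Huh7 cells; 1500 cells/well rested 2 h, exposed to compound in DMSO for 24 h at 37 °C, 5% CO2. Luminescence read 10 min after adding luciferase reagent at ambient temperature.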
ELG1 genotox: induces genotoxicity in HEK293T cells with luciferase-tagged ELG1; actives 1.3% (n = 330,000); HEK293T ELG1-luciferase reporter, luminescence, 16 h; Potency, µM (doses to about 46 µM), without a hit: at the highest dose activity change, positive = activation, actives largely listed as activators; AID 504466; also: % of control where 0% means no effect; nearly all actives have a fitted effect of over 60% in size
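Cells (2,000/well) expressing the ELG1-luciferase fusion are dosed by pin tool and kept 16 hr at 37 °C, 5% CO2. Signal comes from ONE-Glo luciferase reagent after 30 min at room temperature.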
FLuc counter: counter-screen for miR-21 project: firefly luciferase inhibitors or activators. P08659. purified FLuc, Km substrates, luminescence inhibition. Potency, µM (top dose mostly 57.5 µM), for inactives: at the highest dose activity change, negative = inhibition, most hits filed as inhibitors. actives 6.9% (n = 360,000);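 also: plate controls were vehicle for no effect and reference inhibitor for full effect; nearly all actives have a fitted effect of over 55% in size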
Target sequence (P08659 whole entry, looked up): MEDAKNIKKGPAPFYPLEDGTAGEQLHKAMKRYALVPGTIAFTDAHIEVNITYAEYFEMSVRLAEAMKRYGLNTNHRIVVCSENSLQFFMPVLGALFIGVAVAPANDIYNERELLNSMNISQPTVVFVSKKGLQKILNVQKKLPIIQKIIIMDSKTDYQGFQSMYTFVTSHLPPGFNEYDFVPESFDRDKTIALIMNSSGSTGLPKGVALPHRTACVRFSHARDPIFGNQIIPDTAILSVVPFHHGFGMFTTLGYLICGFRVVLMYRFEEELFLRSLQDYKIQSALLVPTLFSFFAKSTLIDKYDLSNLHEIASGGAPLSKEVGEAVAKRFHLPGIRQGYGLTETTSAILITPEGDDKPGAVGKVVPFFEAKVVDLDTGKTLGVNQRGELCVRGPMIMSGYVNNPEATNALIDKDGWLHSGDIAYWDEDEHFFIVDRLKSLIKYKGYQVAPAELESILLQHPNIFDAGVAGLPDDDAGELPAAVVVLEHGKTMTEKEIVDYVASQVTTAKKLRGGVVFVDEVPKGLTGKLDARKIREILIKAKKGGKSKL
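Purified P. pyralis luciferase (10nM final) with 10uM D-luciferin and 10uM ATP (Km levels) in 50mM Tris acetate pH 7.5, 10mM Mg acetate, 0.01% Tween-20, 0.05% BSA; qHTS 6-point titration, ~60 µM downward; luminescence read.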
SMN2 splice enh: SMN2 splice variant enhancement | HEK293 SMN2-luciferase splicing reporter, luminescence, 30-36 h | actives 2.8% (n = 210,000) | Potency, µM (doses to about 46.1 µM), without a hit: at the top dose activity change, positive = activation, actives largely listed as activators; also: % of control where 0% means no effect; nearly all actives have a fitted effect of over 55% in size
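qHTS luciferase splicing reporter: luminescence rises when SMN2 exon 7 is included in transfected HEK293 cells. Compound exposure lasted 30-36 h at 37C, with 4.5 mM final sodium butyrate as control, followed by a ONE-Glo read.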
uPA surface inh: cell surface uPA generation inhibition | cell surface uPA generation assay, qHTS | Potency, µM (series often up to 38.3 µM), inactives show top-dose activity change, negative = inhibition, usual class: inhibitors | actives 0.31% (n = 330,000); active = well fitted inhibition curve with a large enough effect; inconclusive = small, poorly fitted or top-dose-only effect; inactive = no such curve, though single readings can be large or run the other way; tested in mouse RAW 264.7 cells; also: % is scaled to controls: 0 for no effect and ±100 for the full control effect; nearly all actives have a fitted effect of over 55% in size
NPC1 promoter act: activators of NPC1 promoter; Huh7 NPC1 promoter luciferase reporter, 24 h; Potency, µM (top dose mostly 9.22 µM), for inactives: at the top dose activation, actives largely listed as activators; actives 2.4% (n = 320,000); AID 485313; also: % of control where 0% means no effect; nearly all actives have a fitted effect of over 60% in size
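Huh7 reporter cells (NPC1 promoter driving luciferase) are dosed with compound for 24 h at 37 °C, 5% CO2; luciferase detection reagent is then added and luminescence measured after 10 min at ambient temperature.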
The depositor's hits bear a star; [ ] = remark or other dose. Unless noted, calls follow the shape of the dose curve; as a rule, active = well fitted curve in the direction sought with a large enough effect; inconclusive = small, poorly fitted or top-dose-only effect, or another doubt; inactive = no such curve, though single readings can be large; an effect the other way counts as inactive or inconclusive. Potency is read from the fitted curve at half-maximal effect.

`COc1cccc2cc(C(=O)NC(C)c3ccccc3)c(=O)oc12` (stereo not given) gave Rab9 prom act 25.9%, ELG1 genotox 11.3%, FLuc counter inconclusive, uPA surface inh -4.5% and NPC1 promoter act 13.6%.
Screening O=C(CSc1nnc2ccccn12)Nc1nsc(-c2ccccc2)n1 returned Rab9 prom act -0.4%, ELG1 genotox -1.6%, FLuc counter 15.1µM*, SMN2 splice enh 10.6%, uPA surface inh 3.9% and NPC1 promoter act 11.0%.
`Cc1nc2ccccn2c1C(=O)N/N=C/c1cc(C)n(-c2ccc(Br)cc2)c1C` gave Rab9 prom act -1.2%, ELG1 genotox -1.0%, FLuc counter 12µM*, SMN2 splice enh -45.8%, uPA surface inh -1.9% and NPC1 promoter act -4.5%.
Screening O=C(Cn1c(SCCOc2ccccc2)nc2ccccc21)N1CCOCC1 returned FLuc counter 0.8%.
For Cc1ccccc1NC(=O)c1cn(-c2ccccc2)nc1-c1ccccc1 the results were Rab9 prom act -3.5%, ELG1 genotox -7.6%, FLuc counter 0.9%, SMN2 splice enh -15.6%, uPA surface inh -9.1% and NPC1 promoter act -5.0%.
Screening C(=N\Nc1nc(-c2ccccc2)cs1)/c1cccnc1 returned Rab9 prom act 2.24µM*, ELG1 genotox 5.17µM*, FLuc counter 21.3µM*, SMN2 splice enh 22.4µM* and NPC1 promoter act 3.16µM*.
For COc1ccc(C(=O)Nc2ccc(OCc3cc(=O)n4ccsc4n3)cc2)cc1OC the results were FLuc counter -1.4% and SMN2 splice enh 5.5%.
For CCc1ccc2oc(-c3cc(NC(=O)c4cccnc4)cc(C)c3O)nc2c1 the results were FLuc counter 0.849µM* and SMN2 splice enh 11.6%.
`COc1ccccc1N1CCN(c2cc(N3CCCC3)nc(C)n2)CC1` gave Rab9 prom act -4.6%, ELG1 genotox -5.3%, FLuc counter 6.6%, SMN2 splice enh -40.4%, uPA surface inh -8.6% and NPC1 promoter act -5.9%.
`COc1ccc(CC(=O)NNc2ncnc3c2cnn3-c2ccc(C)cc2)cc1` gave Rab9 prom act -1.5%, ELG1 genotox 4.6%, FLuc counter 4.5%, uPA surface inh 1.9% and NPC1 promoter act -0.5%.
`CC(=O)Nc1ccc(NC(=S)NC(=O)C2CC2)cc1` gave Rab9 prom act 25.7%, ELG1 genotox inconclusive, FLuc counter -14.6%, uPA surface inh 1.8% and NPC1 promoter act 14.1%.
Screening Cc1nc(Nc2ccccc2)sc1-c1ccccc1 returned Rab9 prom act 0.398µM*, ELG1 genotox inconclusive, FLuc counter 0.338µM*, uPA surface inh -8.3% and NPC1 promoter act 1.26µM*.
For O=C(NCc1ccccc1Cl)c1ccc(CS(=O)(=O)c2ccc(Br)cc2)o1 the results were FLuc counter -6.9% and SMN2 splice enh -34.4%.
COc1ccc(/C=N/Nc2nnc(-c3ncc[nH]3)c3ccccc23)cc1 was read as Rab9 prom act inconclusive, ELG1 genotox 15.5%, FLuc counter 0.338µM*, SMN2 splice enh 13.9%, uPA surface inh -4.8% and NPC1 promoter act 2.82µM*.
CCCc1nn(C)c(C(=O)Nc2ccc3ccccc3c2)c1Cl was read as Rab9 prom act inconclusive, ELG1 genotox inconclusive, FLuc counter 10.7µM*, SMN2 splice enh 14.1µM*, uPA surface inh 23.5% and NPC1 promoter act inconclusive.
Screening N#CCSc1ccc(-c2nc3ccccc3[nH]2)cn1 returned Rab9 prom act inconclusive, ELG1 genotox inconclusive, FLuc counter 12µM*, SMN2 splice enh inconclusive, uPA surface inh -6.3% and NPC1 promoter act inconclusive.
For O=C(CCC(=O)N1CCN(c2ccc(O)cc2)CC1)c1cccs1 the results were Rab9 prom act 2.6%, ELG1 genotox 6.9%, FLuc counter -20.0%, uPA surface inh 3.98µM* and NPC1 promoter act 28.6%.
Screening O=C(NCc1ccccc1)c1ccc(CSc2nc3cccnc3n2Cc2ccccc2F)cc1 returned FLuc counter -14.5%.
O=C(Nc1nc2ccccc2[nH]1)c1cc2ccccc2o1 was read as Rab9 prom act 1.12µM*, ELG1 genotox 2.31µM*, FLuc counter 1.35µM*, SMN2 splice enh 4.47µM*, uPA surface inh -15.6% and NPC1 promoter act 2.24µM*.
Screening COc1ccc(O)c(C(=O)c2cc(C#N)c(=O)n(-c3ccc(Cl)cc3)c2)c1 returned Rab9 prom act 0.8%, ELG1 genotox -3.7%, FLuc counter -18.2%, uPA surface inh -3.0% and NPC1 promoter act -4.2%.
COc1ccc(CNC(=O)Cc2ccc(NC(=O)C3=C(C)OCCS3)cc2)cc1 was read as Rab9 prom act inconclusive, ELG1 genotox 16.4µM*, FLuc counter 1.2µM*, uPA surface inh inconclusive and NPC1 promoter act 23.6%.
For COc1ccc(C(=O)NCCn2ccc3ccccc32)c(OC)c1 the results were Rab9 prom act inconclusive, ELG1 genotox inconclusive, FLuc counter 21.3µM*, SMN2 splice enh 29.3%, uPA surface inh -10.6% and NPC1 promoter act inconclusive.
`O=C(/C=C/c1ccc(O)c(O)c1)OCCc1ccccc1` gave Rab9 prom act -25.0%[46.1 µM], SMN2 splice enh 15.8µM*, uPA surface inh 0.891µM* and NPC1 promoter act -8.3%[46.1 µM].
CSc1nc(O)c(N=Nc2ccc(F)cc2F)c(=O)[nH]1 was read as Rab9 prom act 25.9%[1.84 µM], ELG1 genotox inconclusive, FLuc counter 0.849µM*, uPA surface inh -2.8% and NPC1 promoter act inconclusive.
Screening COc1ccc2nc(N3C(=O)/C(=C/c4ccccc4)NC3=S)sc2c1 returned Rab9 prom act -2.3%, ELG1 genotox -4.3%, FLuc counter 10.7µM*, SMN2 splice enh -19.0%, uPA surface inh 0.7% and NPC1 promoter act 0.6%.
For COc1ccccc1C(=O)Nc1ccc(C(=O)OCc2cc(=O)n3ccsc3n2)cc1 the results were FLuc counter -1.0%.
COc1ccc(C(=O)N=c2sc3cc(Cl)ccc3n2C)cc1 was read as FLuc counter -12.8% and SMN2 splice enh 1.1%.
O=C(Cn1nnc(-c2ccc(N3CCOCC3)cc2)n1)N1CCOCC1 was read as Rab9 prom act 26.7%, ELG1 genotox 13.9%, FLuc counter 10.7µM*, uPA surface inh 4.47µM* and NPC1 promoter act inconclusive.
